The source of these data is the supplement of paper PMC6555819.

The subject of the test is PPARg:RXRa 270nM:90nM, anti-RXR (NR concentration 270 nM, RXRa partner concentration 90 nM). In words: PBM binding z-score (relative to random genomic background probes); higher = stronger binding; sequences stand for … in GC…GCGATTGACAGCGTAGAATGAAGG
The procedure, abridged: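 Ligand-free nuclear receptor dimers were applied to custom Agilent 4×180K protein-binding microarrays whose double-stranded probes carried direct-repeat seeds, single-nucleotide variants, half-site ablations and random human genomic background sequences in 34-nt variable regions. Incubation lasted 1 h. Binding z-scores were computed against the random background probes from regression-normalized fluorescence.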
On to CCGACTGGGGCATAAGGTTACTATAAGCCAGCCC, for which the PBM binding z-score was 2.96.
Take CTCGAAAGGTCGGTTGAGGTGAGTACACGGATAA: the PBM binding z-score is 1.4.
AATACAGGGTCACTATGCCAGAGTAGGTACGAAT: the PBM binding z-score came to 4.87.
Sequence TAGCCTAGGTCAGATCGGGCCTGTATACGCTATA registered a PBM binding z-score of 0.395.
TATACAGGGTCAAAGGCCAGGGTACGAATGTCGA came in with a PBM binding z-score of 7.29.
TCTAGTTGGTCACGGAGGTCACACTCGACGGGTA showed a PBM binding z-score of 3.93.
Under AGTTAAAGTTCACTAGGTAACGTAAGATTCAGCT stands 5.79; under CCTTACGGGTCACTGACAGGTTATACCATTTGGA, 4.39; under ACCGAAAGGTCGTGAGGTGAGTATACAGAAAGGC, 4.37.
In turn, CGTCCAAGGTGAAGGTCAGTGAAAGAGACTCGAA came in with a PBM binding z-score of 2.81.
Under ATCTCTAGGTAGGACTCAGTTCAGTGAAGAACGC stands 0.732; under ACTATTAGTTGAGACGACGGCAACCGATAGGTTG, -0.326; under ATCACTAGGTAAGACTCAGTTCAGTGAAGAACGC, 0.383.
In turn, TCATATAGGTAAATGCTAGGTGTAAGTCCGATCT came in with a PBM binding z-score of 2.17.
Under CTCGAAAGGTCGTGCTCAGGTGGGTATACCAAAC stands 3.18; under AGAATGAGCTTATTAAGATCAGGGAATTGCGGTC, -0.444; under TCTCGGAGGACACGACAGGTCAGAGCTCGACATC, 1.1.
TCTTGTAGATCAGGCAGGTTAAGAAAGCCTGAGT had a PBM binding z-score of 0.864.
Under GATACAGGGTCAGCTAGAGGCCAAAGTATGGAAA stands 3.58; under CCTATTAGTTGACCATAAGGGTAACCGAAGCTCG, 0.671; under ATCTCTAGGTAAAGATAGTTCAGTGGATGCAAAT, 0.242.
Then CAGCCTAGGTCAGTGCCAGTATAGGAGGAACGTT, with 0.475; and CGAACTAGGTCATTGACAGGACAGAGAATAGTAA, with 6.39; and CGCACGAGGGCATGAGTTGATAGCAAATGCCGAT, with 0.583.
Sequence ACAGACAGGTGAGTGAAGATAACTCAGCTGGACG had a PBM binding z-score of -0.267.
Then GCGACTGGGGCATCCGCAGGTTACCATAACTTAA, with 0.848.
As for ACTAGCAGGCCAAGTGTGGGTCACTCAAACAAAG, the PBM binding z-score worked out at 1.38.
Then GATACAGGGTCAAGGCGAGAGTACGCGTATTGAT, with 5.39; and ACAGACAGGTGAGTAAAGGTAACTCAGCTGGACG, with 1.64; and ACTAGTTGGTCAGCTGAGGTCACCCACAATTCGG, with 2.6.
Then CCGAGTGGGGCAAGGTTACCATAACGCACAGCCA, with 2.77; and CAAACTAGGTCAAGAGGTCAAAATCCGCTTCCCG, with 8.11; and CCGACTTGGGCATAAGGTTACCATAAGCCAGCCC, with 0.712.
Then CGTTACGGGTCACTGACAGGTTATAGCATTTGGA, with 4.21; and CGAGCTAGGTCATCCAGGACAGTGAATACATTGA, with 2.25.
CCTAGTTGGTCAAGTTCACACACGCTATAGGTAC registered a PBM binding z-score of 1.5.
CGTCCAAGGTCATAGGAGGTCAGTGTAGACAGAT came in with a PBM binding z-score of 5.77.
Then CCTAGTTGGTCAGCAGGTCACACACCGGATATGA, with 2.51; and CGTCCAAGGCCAGCAGGTCAGTGAAAGCGACGTG, with -0.182; and TCTATTATTTGATTAGGGCAACCGAAACAGCGGA, with 2.43.
